Reference: PubChem BioAssay (NCI)
Compounds without any hit were thinned out: in the full panel of roughly 79,000, 15% have a hit. The source made the active and inactive calls. No stated cut-off is given here; in the data, active means growth inhibition above about 70%; inactive means the rest.

What was measured:
[1] = NCI Yeast Anticancer Drug Screen. Data for the rad50 strain (AID 155);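 further: 0% = growth of vehicle-only cultures of the same strain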; conditions: S. cerevisiae rad50 strain growth inhibition; at 50.0 µM; stronger effect = higher value
How it was run: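 Genetically altered yeast (DNA repair pathway); compound treatment; growth inhibition vs vehicle ctrl.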

[2] = NCI Yeast Anticancer Drug Screen. Data for the mec2-1 strain (AID 157); conditions: S. cerevisiae mec2-1 strain, at 50.0 µM, stronger effect = higher value
How it was run: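 Using mec2-1 yeast: add compound, measure growth, express inhibition versus vehicle-treated cultures.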

[3] = NCI Yeast Anticancer Drug Screen. Data for the sgs1 mgt1 strain (AID 161);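 further: 0% = growth of cultures given vehicle only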; conditions: S. cerevisiae sgs1 mgt1 strain, at 50.0 µM, stronger effect = higher value
How it was run: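 Percent growth inhibition was derived by comparing compound-exposed mutant yeast with vehicle-exposed cultures. The strain carries alterations in DNA damage repair.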

[4] = NCI Yeast Anticancer Drug Screen. Data for the cln2 rad14 strain (AID 165);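 further: 0% = growth equal to vehicle treated cultures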; conditions: S. cerevisiae cln2 rad14 strain, at 50.0 µM, stronger effect = higher value
How it was run: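 Yeast strain cln2 rad14, bearing defects in cell cycle control and DNA repair, serves as the test system; values reflect growth inhibition compared with vehicle.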

[5] = NCI Yeast Anticancer Drug Screen. Data for the bub3 strain (AID 167); conditions: S. cerevisiae bub3 mutant strain, at 50.0 µM, stronger effect = higher value
How it was run: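 Yeast carrying a defined mutation is treated with each compound, and growth is compared with that of vehicle-exposed cells to give inhibition.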

[6] = NCI Yeast Anticancer Drug Screen. Data for the mlh1 rad18 strain (AID 175); conditions: S. cerevisiae mlh1 rad18 strain growth inhibition; at 50.0 µM; stronger effect = higher value
How it was run: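 Steps: expose repair-defective yeast to compound; measure growth; express inhibition against vehicle-treated controls.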

Measured: growth inhibition

Brc1cccc(-c2nnc(-c3ccccc3)o2)c1
inactive: [1] -4.15% | [2] -11.7% | [3] -8.4% | [4] -41.5% | [5] -0.4% | [6] -12.1%

CCN(CC)c1ccc(N=C2C=CC(=O)C(C)=C2)c(C)c1
inactive: [1] -3.05% | [2] -14.6% | [3] -0.9% | [4] -23.4% | [5] 11.8% | [6] 3.05%

O=c1[nH]c(Nc2ccc(Cl)c(C(F)(F)F)c2)nc2nc[nH]c12
inactive: [1] 17.7% | [2] 7.55% | [3] -9.5% | [4] 9.9% | [5] 8.45% | [6] 23.1%

O=c1[nH]nc(Cc2ccccc2)n1CCCl
inactive: [1] 16.9% | [2] 13.8% | [3] 15.6% | [4] -3.7% | [5] 8.35% | [6] 11.5%

CCC1(C)CC(C)(C)c2cc(C(C)=O)c(C)cc21 (stereo unspecified)
inactive: [1] 8.1% | [2] -1.05% | [3] -4.7% | [4] -29.5% | [5] 11.3% | [6] 4.15%

OCCN(CCO)c1cc(/C=C/c2c3ccccc3cc3ccccc23)nc2ccccc12
active: [1] 94.2% | [2] 95.9% | [3] 96.1% | [4] 94.8% | [5] 96.5% | [6] 95.7%

CCOC(CCl)(NC(C)=O)C(=O)OC (stereo unspecified)
inactive: [1] -0.5% | [2] -9.7% | [3] -9.55% | [4] -8.75% | [5] 4.3% | [6] -8.1%

CCCCCCC(C)NCC(=O)Nc1ccccc1C (stereo unspecified)
inactive: [1] -2.7% | [2] 14.2% | [3] 25.6% | [4] -44.7% | [5] 59.7% | [6] 30.6%

O=S(=O)(O)CCNC(=S)C(=S)NCCS(=O)(=O)O
inactive: [1] 29.1% | [2] 14.2% | [3] 7.75% | [4] 6.2% | [5] 8.7% | [6] 5.7%

COc1ccc(C(O)S(=O)(=O)O)cc1 (stereo unspecified)
inactive: [1] -1.1% | [2] -13.9% | [3] -9.9% | [4] -6.75% | [5] -22.1% | [6] 1.2%

COC(=O)CCCC(=O)NC1=C(NCc2ccccc2)C(=O)c2ccccc2C1=O
inactive: [1] 10.1% | [2] 12.3% | [3] 33.6% | [4] 13.8% | [5] 32.1% | [6] -0.35%

O=C(CC(=O)Nc1ccccc1)NNC(Sc1ccccc1)c1cc(N=Nc2ccc(Br)cc2)ccc1O (stereo unspecified)
inactive: [1] 4.6% | [2] 14.1% | [3] 11.2% | [4] -10% | [5] -2.9% | [6] -4.7%

Cn1c(=O)c2c3ccccc3c(C(=O)c3ccccc3)n2c2ccccc21
inactive: [1] 38.4% | [2] 4.1% | [3] 27.4% | [4] 25.9% | [5] -1.25% | [6] 34.4%

COC(=O)c1cc(CC2Cc3cc4c(cc3C2)CCC4)cc2c1CCC2
inactive: [1] -16.7% | [2] -8.85% | [3] -29.1% | [4] 15.3% | [5] 0.7% | [6] -1.25%

CC(=O)OCCSSCCOC(C)=O
inactive: [1] -4.9% | [2] -26.4% | [3] 13% | [4] 6.55% | [5] -1.9% | [6] -3.75%

CC(=O)Oc1ccc2c(c1)CC[C@@H]1C2[C@@H](O[N+](=O)[O-])C[C@@]2(C)C1CC[C@@H]2O[N+](=O)[O-] (stereo partly specified)
inactive: [1] 24.4% | [2] 7.9% | [3] 15.2% | [4] 10.1% | [5] 10.1% | [6] 14.8%

O=CCS
inactive: [1] -0.2% | [2] 4.85% | [3] -5.6% | [4] -38% | [5] -31.2% | [6] 7.15%

CCOc1ccccc1/C=N/NS(=O)(=O)c1ccc([N+](=O)[O-])cc1
inactive: [1] -19.2% | [2] -23.1% | [3] 2.55% | [4] -18.6% | [5] 12.9% | [6] -14.2%

COC(=O)C(=O)C(C(=O)C=C(C)C)c1nc2n(c1O)C(=N)N=N2 (stereo unspecified)
inactive: [1] 13.2% | [2] 20.9% | [3] 14.3% | [4] -1.75% | [5] 13.1% | [6] 17.4%

CCCCCCCCCC(CC(OC)OCC)OC (stereo unspecified)
inactive: [1] 10.7% | [2] 4.25% | [3] 5.9% | [4] -13.8% | [5] -2.7% | [6] -24.6%

CCOC#CCCOCc1ccccc1
inactive: [1] -28.9% | [2] -46.2% | [3] -5.25% | [4] -1.65% | [5] -11% | [6] -16.6%

CC(O)c1cccc(NC(=O)Nc2ccc(Cl)c(Cl)c2)c1 (stereo unspecified)
active: [2] 83.4%
inactive: [1] 12% | [3] 70% | [4] 1.15% | [5] 43.8% | [6] 54.5%

CN(C)CCCNc1nc2cc(Cl)ccc2o1
inactive: [1] -7.1% | [2] -9.85% | [3] -5.7% | [4] -38.6% | [5] 6.7% | [6] -2.4%

O=C(O)CCCc1ccc2c(c1)CC1(C2)Cc2cc3c(cc2C1)CCCC3
inactive: [1] -11.7% | [2] -32.4% | [3] -16.9% | [4] 24.2% | [5] 18.4% | [6] 7.4%

N#CSCc1ccc(CSC#N)c(Br)c1
inactive: [1] 20.2% | [2] 14.9% | [3] 7.85% | [4] 18.6% | [5] 10.4% | [6] 43.4%

COC(=O)C(=O)C(C#N)c1c(Cl)cccc1Cl (stereo unspecified)
inactive: [1] -5.6% | [2] 39.1% | [3] 0.05% | [4] 8.9% | [5] 1.65% | [6] 34.1%

NCC(=O)NCC(=O)NCC(=O)NCC(=O)NCC(=O)NCC(=O)O
inactive: [1] 26.1% | [2] 16.4% | [3] 0.4% | [4] -38.6% | [5] -3.5% | [6] -3.65%

CCC/C(Cl)=N/OC(=O)Nc1cc(C(F)(F)F)ccc1OC
inactive: [1] -34.1% | [2] 17.6% | [3] 5.8% | [4] 8.5% | [5] 40.6% | [6] 21.3%

CCCCc1c(O)c(N=NC(N)=S)c2ccccc2c1O
inactive: [1] 14.9% | [2] 8.45% | [3] 36.8% | [4] -22.1% | [5] 32.6% | [6] 43.5%

O=C(O)c1ccc([N+](=O)[O-])c(P(=O)(O)O)c1
inactive: [1] -5.95% | [2] -7% | [3] -12.2% | [4] -42.8% | [5] -29.6% | [6] -3.5%

O=[N+]([O-])c1ccc(CCn2cnc3c(N(CCO)CCO)ncnc32)cc1
inactive: [1] -7.85% | [2] -0.9% | [3] 3.6% | [4] -54.3% | [5] 6.95% | [6] -14.3%

CC1(C)CC(C)(O)N(CCc2ccccc2)C(=S)N1 (stereo unspecified)
inactive: [1] -6.55% | [2] 2.7% | [3] 8.8% | [4] -17.1% | [5] 5.15% | [6] 2.45%

CN1CC(=O)N(CO)/C1=N\CO
inactive: [1] -7.15% | [2] -5.45% | [3] -6.85% | [4] -10.8% | [5] 5.85% | [6] 2.05%

N#Cc1sc2nc3c(c(-c4ccccc4)c2c1N)CCCC3
inactive: [1] -8.3% | [2] -4.65% | [3] -0.95% | [4] -8.4% | [5] -8.1% | [6] -5.75%

CCc1ncc(C)[nH]1
inactive: [1] 0.55% | [2] -13.8% | [3] -6.35% | [4] -0.15% | [5] -12.1% | [6] -8.8%

CO/C=C(/C#N)S(=O)(=O)/C(C#N)=C/OC
inactive: [1] 32.5% | [2] 37.3% | [3] 34% | [4] 4.65% | [5] 24.9% | [6] 15.9%

COC1OCC(OS(C)(=O)=O)C(OS(C)(=O)=O)C1OS(C)(=O)=O (stereo unspecified)
inactive: [1] -22.5% | [2] -6.1% | [3] -26.1% | [4] -55.2% | [5] -1% | [6] -2.85%

CC(=O)OC1C(C)OC(OC(=O)C2CCC3C(C2)OC2(CC(OC(=O)/C=C/c4ccccc4)C(C)CO2)C32CO2)C(OC2OC(C)C(O)C(O)C2O)C1O (stereo unspecified)
inactive: [1] 1.3% | [2] -16.8% | [3] 2.3% | [4] 13.5% | [5] 3.65% | [6] -62.9%

O=[N+]([O-])c1cc2c(cc1O)[nH]c1cccc([N+](=O)[O-])c12
inactive: [1] -2.25% | [2] -11.4% | [3] -42.5% | [4] 21.1% | [5] -15.8% | [6] -22.6%

CC(=O)N1C(Nc2ccccn2)CCN1c1ccccc1 (stereo unspecified)
inactive: [1] -30.9% | [2] -45.3% | [3] -21.4% | [4] 16.6% | [5] 7.9% | [6] -23.2%

COc1ccc(Nc2nc3ccccc3nc2C(=O)O)cc1OC
inactive: [1] -23.9% | [2] 12.1% | [3] -9.6% | [4] 6.15% | [5] 26.1% | [6] -33.8%
